# Data taken from article PMC7862700, “An all-to-all approach to the identification of sequence-specific readers for epigenetic DNA modifications on cytosine”.
# Key:
# Assay in all cases: DAPPL (digital affinity profiling via proximity ligation, sequencing); 10 mM Tris-HCl pH 7.5, 50 mM NaCl, 1 mM DTT, 4% glycerol, room temperature, 30 min; GST-TFs on glutathione beads, 16-mer random dsDNA library, 0.1% formaldehyde crosslink after washing; high values mean tight binding
# [1] = molecular target: T1, FLI1 (Homo sapiens, UniProt Q01543 1-452); conditions: protein: recombinant; tags: N-terminal GST; dsDNA, one strand shown
# T1 sequence: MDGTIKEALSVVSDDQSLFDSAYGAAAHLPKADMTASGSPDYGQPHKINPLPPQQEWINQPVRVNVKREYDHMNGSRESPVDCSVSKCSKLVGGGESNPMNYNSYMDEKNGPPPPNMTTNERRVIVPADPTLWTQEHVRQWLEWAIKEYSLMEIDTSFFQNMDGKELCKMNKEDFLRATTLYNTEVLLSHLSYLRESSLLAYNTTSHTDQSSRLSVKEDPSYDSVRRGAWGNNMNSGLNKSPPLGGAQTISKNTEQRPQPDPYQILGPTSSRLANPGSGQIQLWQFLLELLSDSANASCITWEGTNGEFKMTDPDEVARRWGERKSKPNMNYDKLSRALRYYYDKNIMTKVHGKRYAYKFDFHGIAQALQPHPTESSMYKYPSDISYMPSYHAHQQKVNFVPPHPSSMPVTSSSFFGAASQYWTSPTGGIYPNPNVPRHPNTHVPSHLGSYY
# Outline: (§1)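 Pools were built from human transcription factors expressed in yeast as GST fusions, captured on glutathione beads and DNA-barcoded, along with a tag-only sample. Incubation with 200 nmole of a 16-mer random double-stranded DNA library lasted 30 min at room temperature in Tris/NaCl/DTT/glycerol buffer, and was followed by washing, 0.1% formaldehyde crosslinking, proximity ligation, PCR amplification and Illumina NextSeq500 sequencing. Binding signal is the quotient of each hexamer's read frequency for a factor and its frequency for the tag-only sample.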
# [2] = molecular target: T2, ELK1 (Homo sapiens, UniProt P19419 1-428); conditions: protein: recombinant; tags: N-terminal GST; dsDNA, one strand shown
# T2 sequence: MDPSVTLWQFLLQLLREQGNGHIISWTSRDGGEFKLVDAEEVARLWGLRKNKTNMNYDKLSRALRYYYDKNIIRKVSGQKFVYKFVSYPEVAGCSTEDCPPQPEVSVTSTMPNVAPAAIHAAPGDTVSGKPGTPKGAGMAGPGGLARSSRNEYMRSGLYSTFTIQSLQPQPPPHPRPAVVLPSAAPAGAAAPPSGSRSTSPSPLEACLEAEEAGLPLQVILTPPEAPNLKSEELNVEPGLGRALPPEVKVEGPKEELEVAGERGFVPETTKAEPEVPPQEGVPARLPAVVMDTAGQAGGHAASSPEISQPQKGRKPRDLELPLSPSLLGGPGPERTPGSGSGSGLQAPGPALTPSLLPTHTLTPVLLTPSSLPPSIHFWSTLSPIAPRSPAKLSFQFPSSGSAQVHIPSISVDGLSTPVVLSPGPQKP
# Outline: as §1
# [3] = molecular target: T3, GABPA (Homo sapiens, UniProt Q06546 1-454); conditions: protein: recombinant; tags: N-terminal GST; dsDNA, one strand shown
# T3 sequence: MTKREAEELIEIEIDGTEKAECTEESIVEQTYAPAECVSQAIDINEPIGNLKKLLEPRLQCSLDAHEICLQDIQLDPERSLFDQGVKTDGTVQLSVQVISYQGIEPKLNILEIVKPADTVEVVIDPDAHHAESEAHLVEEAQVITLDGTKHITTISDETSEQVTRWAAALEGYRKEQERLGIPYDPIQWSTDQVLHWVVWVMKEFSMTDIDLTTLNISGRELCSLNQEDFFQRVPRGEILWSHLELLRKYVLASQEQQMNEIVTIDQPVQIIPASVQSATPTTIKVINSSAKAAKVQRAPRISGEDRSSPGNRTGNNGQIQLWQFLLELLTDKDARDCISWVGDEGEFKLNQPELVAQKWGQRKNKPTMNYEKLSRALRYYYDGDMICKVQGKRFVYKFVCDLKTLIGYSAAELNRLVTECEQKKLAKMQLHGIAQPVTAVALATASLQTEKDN
# Outline: as §1
# [4] = molecular target: T4, ERG (Homo sapiens, UniProt P11308 1-479); conditions: protein: recombinant; tags: N-terminal GST; dsDNA, one strand shown
# T4 sequence: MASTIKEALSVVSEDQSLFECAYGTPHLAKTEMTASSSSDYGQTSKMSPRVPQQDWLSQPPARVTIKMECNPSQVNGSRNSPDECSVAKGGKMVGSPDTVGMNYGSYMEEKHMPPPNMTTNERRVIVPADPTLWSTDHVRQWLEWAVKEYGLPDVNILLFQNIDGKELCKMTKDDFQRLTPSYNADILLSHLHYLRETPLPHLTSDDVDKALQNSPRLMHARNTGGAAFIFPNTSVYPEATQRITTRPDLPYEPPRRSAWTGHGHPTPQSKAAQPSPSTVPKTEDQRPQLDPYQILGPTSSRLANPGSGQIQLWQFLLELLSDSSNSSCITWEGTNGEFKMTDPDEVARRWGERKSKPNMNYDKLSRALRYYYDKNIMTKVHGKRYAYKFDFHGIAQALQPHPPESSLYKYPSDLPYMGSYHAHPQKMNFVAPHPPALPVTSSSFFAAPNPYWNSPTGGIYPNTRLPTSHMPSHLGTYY
# Outline: as §1
# [5] = molecular target: ELF1 (Homo sapiens, UniProt P32519 1-619); conditions: protein: recombinant; tags: N-terminal GST; dsDNA, one strand shown
# Outline: as §1
# [6] = molecular target: T5, EHF (Homo sapiens, UniProt Q9NZC4 1-300); conditions: protein: recombinant; tags: N-terminal GST; dsDNA, one strand shown
# T5 sequence: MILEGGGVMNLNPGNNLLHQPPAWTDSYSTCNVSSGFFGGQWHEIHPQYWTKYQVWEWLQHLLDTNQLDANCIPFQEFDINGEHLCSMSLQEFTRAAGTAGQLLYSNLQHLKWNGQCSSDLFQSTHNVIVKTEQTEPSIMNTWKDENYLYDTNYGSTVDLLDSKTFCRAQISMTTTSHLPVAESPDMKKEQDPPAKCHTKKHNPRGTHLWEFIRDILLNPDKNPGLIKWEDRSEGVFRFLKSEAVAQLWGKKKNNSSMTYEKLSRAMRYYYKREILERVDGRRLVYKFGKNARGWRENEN
# Outline: as §1
# [7] = molecular target: SPI1 (Homo sapiens, UniProt P17947 1-270); conditions: protein: recombinant; tags: N-terminal GST; dsDNA, one strand shown
# Outline: as §1
# [8] = molecular target: SPIB (Homo sapiens, UniProt Q01892 1-262); conditions: protein: recombinant; tags: N-terminal GST; dsDNA, one strand shown
# Outline: as §1
# [9] = molecular target: T6, ELK3 (Homo sapiens, UniProt P41970 1-407); conditions: protein: recombinant; tags: N-terminal GST; dsDNA, one strand shown
# T6 sequence: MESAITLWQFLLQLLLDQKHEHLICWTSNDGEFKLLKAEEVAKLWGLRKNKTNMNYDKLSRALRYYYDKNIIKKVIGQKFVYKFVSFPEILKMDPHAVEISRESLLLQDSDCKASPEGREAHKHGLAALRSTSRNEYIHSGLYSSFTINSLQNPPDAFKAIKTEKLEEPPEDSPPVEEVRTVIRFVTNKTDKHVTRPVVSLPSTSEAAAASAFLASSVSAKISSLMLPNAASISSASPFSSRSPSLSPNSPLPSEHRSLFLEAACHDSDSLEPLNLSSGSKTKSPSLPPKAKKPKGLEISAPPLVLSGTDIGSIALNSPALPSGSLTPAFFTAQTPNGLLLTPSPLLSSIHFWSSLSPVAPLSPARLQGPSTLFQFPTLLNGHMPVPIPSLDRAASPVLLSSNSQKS
# Outline: as §1
# [10] = molecular target: T7, FEV (Homo sapiens, UniProt Q99581 1-238); conditions: protein: recombinant; tags: N-terminal GST; dsDNA, one strand shown
# T7 sequence: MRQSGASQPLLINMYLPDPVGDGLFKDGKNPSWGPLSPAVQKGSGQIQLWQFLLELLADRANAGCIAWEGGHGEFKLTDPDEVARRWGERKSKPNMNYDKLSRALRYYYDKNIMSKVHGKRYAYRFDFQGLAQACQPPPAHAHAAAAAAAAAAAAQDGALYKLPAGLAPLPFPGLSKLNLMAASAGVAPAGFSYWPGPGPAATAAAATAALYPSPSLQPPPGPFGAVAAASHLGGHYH
# Outline: as §1
# [11] = molecular target: ETV5 (Homo sapiens, UniProt P41161 1-510); conditions: protein: recombinant; tags: N-terminal GST; dsDNA, one strand shown
# Outline: as §1
# [12] = molecular target: HSF1 (Homo sapiens, UniProt Q00613 1-529); conditions: protein: recombinant; tags: N-terminal GST; chain copies: 3; dsDNA, one strand shown
# Outline: as §1
# [13] = molecular target: T8, SPIC (Homo sapiens, UniProt Q8N5J4 1-248); conditions: protein: recombinant; tags: N-terminal GST; dsDNA, one strand shown
# T8 sequence: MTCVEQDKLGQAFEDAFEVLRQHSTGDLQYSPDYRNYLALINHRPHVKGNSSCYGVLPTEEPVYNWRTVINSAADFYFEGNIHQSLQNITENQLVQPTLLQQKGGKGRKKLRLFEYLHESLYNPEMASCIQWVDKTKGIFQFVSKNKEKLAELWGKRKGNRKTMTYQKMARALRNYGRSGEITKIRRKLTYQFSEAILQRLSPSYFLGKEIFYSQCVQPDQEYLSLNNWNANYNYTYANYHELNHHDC
# Outline: as §1
# [14] = molecular target: ELF4 (Homo sapiens, UniProt Q99607 1-663); conditions: protein: recombinant; tags: N-terminal GST; dsDNA, one strand shown
# Outline: as §1
# [15] = molecular target: T9, ELK4 (Homo sapiens, UniProt P28324-2 1-405); conditions: protein: recombinant; tags: N-terminal GST; dsDNA, one strand shown
# T9 sequence: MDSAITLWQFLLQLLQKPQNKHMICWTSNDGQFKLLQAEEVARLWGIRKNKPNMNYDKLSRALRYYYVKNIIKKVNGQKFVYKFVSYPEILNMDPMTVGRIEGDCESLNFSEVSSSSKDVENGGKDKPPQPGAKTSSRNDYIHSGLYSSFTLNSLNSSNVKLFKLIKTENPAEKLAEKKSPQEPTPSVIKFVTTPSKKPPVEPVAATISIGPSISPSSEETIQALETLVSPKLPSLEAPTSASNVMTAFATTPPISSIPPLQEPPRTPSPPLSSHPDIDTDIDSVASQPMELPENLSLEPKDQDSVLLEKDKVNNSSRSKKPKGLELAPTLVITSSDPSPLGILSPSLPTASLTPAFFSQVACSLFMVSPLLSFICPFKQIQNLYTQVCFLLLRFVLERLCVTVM
# Outline: as §1
# [16] = molecular target: T10, ETV2 (Homo sapiens, UniProt O00321 1-342); conditions: protein: recombinant; tags: N-terminal GST; dsDNA, one strand shown
# T10 sequence: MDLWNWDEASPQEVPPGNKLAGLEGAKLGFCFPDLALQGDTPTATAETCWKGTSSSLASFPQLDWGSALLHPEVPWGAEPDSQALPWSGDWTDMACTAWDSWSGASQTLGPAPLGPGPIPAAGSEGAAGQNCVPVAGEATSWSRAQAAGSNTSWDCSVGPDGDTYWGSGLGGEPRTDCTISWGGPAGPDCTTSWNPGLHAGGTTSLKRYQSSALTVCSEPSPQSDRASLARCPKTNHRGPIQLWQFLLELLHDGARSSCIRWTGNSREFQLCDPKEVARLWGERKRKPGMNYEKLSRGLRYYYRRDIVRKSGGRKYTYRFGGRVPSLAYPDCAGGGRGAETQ
# Outline: as §1
# [17] = molecular target: T11, ELF3 (Homo sapiens, UniProt P78545 1-371); conditions: protein: recombinant; tags: N-terminal GST; dsDNA, one strand shown
# T11 sequence: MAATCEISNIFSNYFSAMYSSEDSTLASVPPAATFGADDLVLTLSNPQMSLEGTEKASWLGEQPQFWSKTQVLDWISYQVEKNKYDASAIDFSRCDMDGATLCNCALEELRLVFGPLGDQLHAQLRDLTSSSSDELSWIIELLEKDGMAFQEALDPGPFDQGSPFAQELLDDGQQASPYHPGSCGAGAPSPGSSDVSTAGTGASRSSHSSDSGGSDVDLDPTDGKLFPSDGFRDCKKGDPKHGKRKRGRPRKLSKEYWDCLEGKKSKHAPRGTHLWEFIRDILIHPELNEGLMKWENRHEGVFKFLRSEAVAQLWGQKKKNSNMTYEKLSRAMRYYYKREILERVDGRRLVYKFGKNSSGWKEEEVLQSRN
# Outline: as §1
# [18] = molecular target: ETV1 (Homo sapiens, UniProt P50549 1-477); conditions: protein: recombinant; tags: N-terminal GST; dsDNA, one strand shown
# Outline: as §1
# Sequence of ETV5 (P41161 whole entry): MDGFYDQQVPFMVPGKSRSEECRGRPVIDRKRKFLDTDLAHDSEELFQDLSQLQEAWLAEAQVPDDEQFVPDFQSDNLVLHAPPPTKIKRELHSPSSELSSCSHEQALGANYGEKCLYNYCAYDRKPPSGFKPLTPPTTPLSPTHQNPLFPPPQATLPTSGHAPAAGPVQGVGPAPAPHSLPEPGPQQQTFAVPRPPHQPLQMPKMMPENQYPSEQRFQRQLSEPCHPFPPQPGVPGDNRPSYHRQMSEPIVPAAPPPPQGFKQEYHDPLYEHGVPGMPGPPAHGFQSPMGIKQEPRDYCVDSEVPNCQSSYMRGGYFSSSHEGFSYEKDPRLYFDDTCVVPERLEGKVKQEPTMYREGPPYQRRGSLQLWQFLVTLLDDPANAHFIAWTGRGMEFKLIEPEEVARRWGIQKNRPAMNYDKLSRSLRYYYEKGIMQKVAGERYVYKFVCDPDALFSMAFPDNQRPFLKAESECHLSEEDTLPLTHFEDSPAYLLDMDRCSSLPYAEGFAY
# Sequence of ELF1 (P32519 whole entry): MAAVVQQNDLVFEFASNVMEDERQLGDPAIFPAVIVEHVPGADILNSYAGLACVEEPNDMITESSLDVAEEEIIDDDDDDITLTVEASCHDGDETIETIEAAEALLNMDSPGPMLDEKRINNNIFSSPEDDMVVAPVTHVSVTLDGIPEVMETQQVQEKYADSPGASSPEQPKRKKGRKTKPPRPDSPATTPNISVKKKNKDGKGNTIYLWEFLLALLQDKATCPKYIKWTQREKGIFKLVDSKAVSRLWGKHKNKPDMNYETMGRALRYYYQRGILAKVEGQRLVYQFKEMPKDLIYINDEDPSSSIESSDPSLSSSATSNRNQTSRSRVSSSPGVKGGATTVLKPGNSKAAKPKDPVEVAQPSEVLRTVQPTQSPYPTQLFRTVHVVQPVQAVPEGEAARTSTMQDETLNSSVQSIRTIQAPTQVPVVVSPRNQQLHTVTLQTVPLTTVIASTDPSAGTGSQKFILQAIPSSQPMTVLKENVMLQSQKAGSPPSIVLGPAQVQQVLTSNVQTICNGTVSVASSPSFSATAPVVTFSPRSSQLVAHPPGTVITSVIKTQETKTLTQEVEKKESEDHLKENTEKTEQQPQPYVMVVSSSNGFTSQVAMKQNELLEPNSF
# Sequence of ETV1 (P50549 whole entry): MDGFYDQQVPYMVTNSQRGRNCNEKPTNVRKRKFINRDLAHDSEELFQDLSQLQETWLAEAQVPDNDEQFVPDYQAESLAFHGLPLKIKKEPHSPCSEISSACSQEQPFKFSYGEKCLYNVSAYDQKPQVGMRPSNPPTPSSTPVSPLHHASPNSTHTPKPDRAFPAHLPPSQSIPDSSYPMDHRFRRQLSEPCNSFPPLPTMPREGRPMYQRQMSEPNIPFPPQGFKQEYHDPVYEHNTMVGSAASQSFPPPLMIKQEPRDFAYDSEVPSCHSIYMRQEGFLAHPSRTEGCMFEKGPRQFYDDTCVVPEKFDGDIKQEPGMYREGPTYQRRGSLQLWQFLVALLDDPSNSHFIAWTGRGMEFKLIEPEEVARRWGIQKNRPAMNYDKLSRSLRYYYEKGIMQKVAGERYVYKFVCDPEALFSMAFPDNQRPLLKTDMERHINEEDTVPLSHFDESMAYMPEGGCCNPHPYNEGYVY
# Sequence of ELF4 (Q99607 whole entry): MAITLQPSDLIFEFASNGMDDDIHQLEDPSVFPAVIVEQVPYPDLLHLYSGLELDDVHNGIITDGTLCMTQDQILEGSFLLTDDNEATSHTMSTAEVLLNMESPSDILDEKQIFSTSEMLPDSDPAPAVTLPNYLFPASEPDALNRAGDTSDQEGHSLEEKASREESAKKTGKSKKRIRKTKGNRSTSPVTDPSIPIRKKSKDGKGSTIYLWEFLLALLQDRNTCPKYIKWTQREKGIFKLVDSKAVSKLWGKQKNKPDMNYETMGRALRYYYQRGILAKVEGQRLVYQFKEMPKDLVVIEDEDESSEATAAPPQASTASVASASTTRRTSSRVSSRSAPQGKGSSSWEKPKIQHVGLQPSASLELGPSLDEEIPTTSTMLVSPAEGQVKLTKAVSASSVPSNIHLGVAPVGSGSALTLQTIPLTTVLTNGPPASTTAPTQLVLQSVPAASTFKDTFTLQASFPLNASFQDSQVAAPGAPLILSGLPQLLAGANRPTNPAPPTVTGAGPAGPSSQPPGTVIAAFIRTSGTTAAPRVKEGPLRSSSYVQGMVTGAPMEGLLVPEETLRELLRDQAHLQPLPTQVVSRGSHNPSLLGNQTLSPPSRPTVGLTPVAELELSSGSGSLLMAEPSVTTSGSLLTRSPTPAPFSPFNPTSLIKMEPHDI
# Sequence of SPIB (Q01892 whole entry): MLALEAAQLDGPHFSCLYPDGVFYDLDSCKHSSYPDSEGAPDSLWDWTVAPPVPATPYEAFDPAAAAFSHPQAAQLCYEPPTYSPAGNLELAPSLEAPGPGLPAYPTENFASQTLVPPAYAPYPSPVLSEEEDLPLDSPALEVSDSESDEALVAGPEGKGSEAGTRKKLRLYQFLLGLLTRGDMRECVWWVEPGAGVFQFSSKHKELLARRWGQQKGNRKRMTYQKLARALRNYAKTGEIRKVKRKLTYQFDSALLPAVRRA
# Sequence of HSF1 (Q00613 whole entry): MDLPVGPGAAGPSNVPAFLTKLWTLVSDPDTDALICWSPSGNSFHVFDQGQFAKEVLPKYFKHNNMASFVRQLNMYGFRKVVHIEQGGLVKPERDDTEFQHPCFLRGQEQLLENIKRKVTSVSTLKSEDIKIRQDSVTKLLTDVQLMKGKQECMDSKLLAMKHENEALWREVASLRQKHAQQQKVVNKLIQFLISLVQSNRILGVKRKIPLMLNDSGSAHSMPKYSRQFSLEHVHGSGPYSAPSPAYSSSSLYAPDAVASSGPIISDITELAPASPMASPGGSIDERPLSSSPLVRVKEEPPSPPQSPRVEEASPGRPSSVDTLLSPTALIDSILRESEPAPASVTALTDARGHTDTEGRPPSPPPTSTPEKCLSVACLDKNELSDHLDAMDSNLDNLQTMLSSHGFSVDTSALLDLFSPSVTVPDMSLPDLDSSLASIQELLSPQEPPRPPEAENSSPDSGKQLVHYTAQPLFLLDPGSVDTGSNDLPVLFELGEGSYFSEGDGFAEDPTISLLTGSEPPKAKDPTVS
sequence,measurement,setting,value
GAAGAA,binding signal,[1],"1.03 fold enrichment (6-mer frequency, TF over GST control)"
same,binding signal,[2],"1.11 fold enrichment (6-mer frequency, TF over GST control)"
same,binding signal,[3],"1.14 fold enrichment (6-mer frequency, TF over GST control)"
same,binding signal,[4],"1.19 fold enrichment (6-mer frequency, TF over GST control)"
same,binding signal,[5],"1.12 fold enrichment (6-mer frequency, TF over GST control)"
same,binding signal,[6],"1.14 fold enrichment (6-mer frequency, TF over GST control)"
same,binding signal,[7],"1.13 fold enrichment (6-mer frequency, TF over GST control)"
same,binding signal,[8],"1.03 fold enrichment (6-mer frequency, TF over GST control)"
same,binding signal,[9],"1.13 fold enrichment (6-mer frequency, TF over GST control)"
same,binding signal,[10],"1.08 fold enrichment (6-mer frequency, TF over GST control)"
same,binding signal,[11],"1.16 fold enrichment (6-mer frequency, TF over GST control)"
same,binding signal,[12],"1.46 fold enrichment (6-mer frequency, TF over GST control)"
same,binding signal,[13],"1.18 fold enrichment (6-mer frequency, TF over GST control)"
same,binding signal,[14],"1.15 fold enrichment (6-mer frequency, TF over GST control)"
same,binding signal,[15],"1.17 fold enrichment (6-mer frequency, TF over GST control)"
same,binding signal,[16],"1.2 fold enrichment (6-mer frequency, TF over GST control)"
same,binding signal,[17],"1.26 fold enrichment (6-mer frequency, TF over GST control)"
same,binding signal,[18],"1.2 fold enrichment (6-mer frequency, TF over GST control)"
